# Assay results published in PubChem BioAssay (NCI).
# The panel holds about 83,000 compounds, 20% with a hit somewhere; the sample as a whole holds those more often.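 Compound tested at a single concentration for 48 hours in 96-well plates; a percent growth value below 10 was scored as active.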 A number with no mark means an inactive call. Activity calls are given as the source filed them.
# Tested on: A549/ATCC NSCLC
# Assay: NCI-60 one-dose screen, 48 h (100 = growth as untreated, 0 = no growth, -100 = all killed)
# Conditions: 10 µM
# Method: Growth inhibition of the A549/ATCC human Non-Small Cell Lung tumor cell line is measured as a screen for anti-cancer activity. Cells are grown in 96 well plates and exposed to the test compound for 48 hours. Compounds are tested at a single concentration, which is 10^-5 M for most compounds. The reported endpoint is percent growth (GI% or GIPRCNT), where numbers from 0 - 100% represent growth inhibition, and numbers from -100% - 0 represent cell death. For example, a value of 40 represents 60% growth inhibition. A value of 0 means no net growth occurred over the course of the experiment. A value of -40 indicates 40% of cells at the beginning of the experiment died by the end of the experiment. A value of -100 means all cells are dead at the end of the experiment.
# NCI-60 Human Tumor Cell Lines Screen was performed using the standard one-dose NCI protocol, which is described in more detail at https://dtp.cancer.gov/discovery_development/nci-60/default.htm.
# Compounds with GIPRCNT values below 10 were considered active. Activity score was based on GIPRCNT using the following formula: […]
# Score is 0 for GIPRCNT values of 100 or above, 50 for GIPRCNT values of 0, and 100 for GIPRCNT values of -100.
row,Compound,growth
1,Nc1ccccc1C(=O)Nc1ccc(Cl)cc1Cl,102%
2,Cc1ncc(C#N)c(N)n1,106%
3,Nc1ccc(CC(=O)O)c(N)c1,99.7%
4,Cc1ccc(Cl)cc1NC(=O)N(C)CCO,59.5%
5,O=C1c2ccccc2C(=O)c2c1ccc(C(=O)O)c2[N+](=O)[O-],103%
6,CCOC(=O)CSc1c([N+](=O)[O-])ncn1C,97.6%
7,CC(=O)c1cc2c(cc1F)C(C)(C)CCC2(C)C,89%
8,CC1CC(O)C2C3(C)CCCC2(COC3=O)C12CCC1(CCOC1=O)O2 (stereo not given),110%
9,Cc1ccc(S(=O)(=O)O)c(C)c1,104%
10,COc1cccc(O)c1O,101%
11,O=C(c1ccc(Cl)cc1)c1ccccc1Cl,95.1%
12,Cc1cccc(C(=O)N(C(C)C)C(C)C)c1,86.3%
13,N#Cc1ccc(NC(=O)Nc2cccc(C#N)c2)cc1,69.1%
14,O=C(OCC(O)C1OC(c2ccccc2)OC(COC(=O)c2ccccc2)C1O)c1ccccc1 (stereo not given),94.8%
15,CCS(=O)(=O)c1cc(=O)[nH]c(=O)[nH]1,102%
16,NCCC(=O)c1ccc(Cl)cc1,111%
17,S=c1nn[nH]c2ccccc12,96.4%
18,CC(C(=O)O)(C1CCCCC1)C1(O)CCCCC1 (stereo not given),106%
19,CCCNc1ccc(C2=NCCCN2)cc1,79.2%
20,COCCOC(=O)c1ccc(C(C)C)cc1,79.5%

row,Compound,growth
1,CC(C)CCOC(=O)c1ccccc1,102%
2,O=C(O)/C=C/c1ccc2c(c1)CCC2,106%
3,Cc1cc(N)ccc1-c1ccc(N)cc1C,92.8%
4,Cc1cc(=O)cc(C)n1-c1ccccc1,99.1%
5,CN(C)/N=C/c1ccccc1O,104%
6,CCOC(=O)c1ccc(Nc2sc(C(=O)c3cccc([N+](=O)[O-])c3)c(N)c2C#N)cc1,48.3%
7,CSC(=N\N=C\c1ccc(N(C)C)cc1)/N=C/N(C)C,103%
8,CCN=c1cc2sc3cc(NCC)c(C)cc3nc-2cc1C,-40.3% (active)
9,CC(=O)Nc1ccc(NC(C)=O)c2c1C(=O)c1ccccc1C2=O,96.2%
10,CC12CC3CC1C(C(=O)O2)C3C(=O)O (stereo not given),96.3%
11,COc1cc(C(=O)N/N=C/c2cccc([N+](=O)[O-])c2)cc(OC)c1OC,65.7%
12,OCc1ccc(-c2ccc(-c3ccc(CO)s3)o2)s1,19.8%
13,CN(C)CCN(C)CC(C)(C)C(=O)/C=C/c1ccc(Cl)cc1,8.12% (active)
14,Cc1cc(C)c(N)c(S(=O)(=O)O)c1,114%
15,C=CC[N+](C)(C)C,100%
16,O=c1cc(-c2ccccc2)[nH]c2c1CCCC2,36.6%
17,CCOC(=O)C(C#N)Cc1ccccc1 (stereo not given),109%
18,CC(=O)OC(OC(C)=O)C1CCCO1 (stereo not given),101%
19,O=C1C=C(O)C(=O)C=C1O,112%
20,COc1cc(/C=N\Nc2ccccc2)ccc1OC(=O)c1ccccc1,68.6%
